Sampled rows, rich in hits. Any-hit rate of the full collection: about 5.7%.
JMJD2A Tudor: JMJD2A Tudor domain (human) inhibition; 390,000 tested, 4.4% active; AlphaScreen JMJD2A-Tudor / H3K4me3 peptide binding; Potency, µM (highest dose often 114 µM), without a hit: at the highest dose activity change, negative = inhibition, usual class: inhibitors; AID 504339; also: potency is read from the fitted curve at half-maximal effect; % is scaled to controls: 0 for no effect and ±100 for the full control effect; nearly all actives have a fitted effect of over 50% in size
Target sequence (O75164 whole entry, looked up, the tested form may be a part): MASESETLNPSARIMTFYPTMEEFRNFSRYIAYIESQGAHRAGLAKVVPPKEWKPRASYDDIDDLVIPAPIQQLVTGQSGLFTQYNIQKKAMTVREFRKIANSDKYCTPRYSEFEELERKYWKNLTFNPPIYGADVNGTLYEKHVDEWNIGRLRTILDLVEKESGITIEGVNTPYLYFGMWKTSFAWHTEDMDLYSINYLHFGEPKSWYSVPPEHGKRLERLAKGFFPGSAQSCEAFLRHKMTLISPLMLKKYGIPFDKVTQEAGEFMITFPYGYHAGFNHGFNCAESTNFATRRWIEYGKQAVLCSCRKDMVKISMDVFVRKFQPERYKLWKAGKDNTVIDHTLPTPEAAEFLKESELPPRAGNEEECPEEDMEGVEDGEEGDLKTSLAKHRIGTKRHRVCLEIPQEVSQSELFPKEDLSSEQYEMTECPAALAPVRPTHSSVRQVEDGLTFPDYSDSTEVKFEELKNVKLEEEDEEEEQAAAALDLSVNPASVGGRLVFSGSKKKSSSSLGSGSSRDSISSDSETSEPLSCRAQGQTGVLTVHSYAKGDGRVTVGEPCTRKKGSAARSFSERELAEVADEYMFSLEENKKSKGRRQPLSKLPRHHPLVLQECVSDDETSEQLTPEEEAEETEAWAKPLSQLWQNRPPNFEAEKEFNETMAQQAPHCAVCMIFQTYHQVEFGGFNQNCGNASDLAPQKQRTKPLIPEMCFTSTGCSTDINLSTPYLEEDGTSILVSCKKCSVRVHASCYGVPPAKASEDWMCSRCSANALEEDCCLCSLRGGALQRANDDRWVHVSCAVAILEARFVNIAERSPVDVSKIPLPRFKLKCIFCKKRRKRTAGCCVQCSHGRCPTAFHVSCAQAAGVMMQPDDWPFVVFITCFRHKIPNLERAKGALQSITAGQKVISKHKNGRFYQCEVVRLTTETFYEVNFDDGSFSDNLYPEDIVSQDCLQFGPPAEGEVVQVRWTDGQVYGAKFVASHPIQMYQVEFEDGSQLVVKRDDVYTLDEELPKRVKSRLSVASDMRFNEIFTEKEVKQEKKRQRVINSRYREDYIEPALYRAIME
PI5P4K alpha inh: blocks human PI5P4K alpha kinase activity. 330,000 tested, 1.2% active. PI5P4Kalpha enzyme, ADP-Glo luminescence, 60 min; active compounds read low. max response, %. P48426. AID 652105; active = max response of -50% or lower; inconclusive = between -30% and -50%; inactive = -30% or higher; also: value at the top dose of about 77 µM; % is scaled to controls: 0 for no effect and ±100 for the full control effect
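Controls without substrate or without enzyme flank wells where PI5P4Kalpha converts substrate using 5 microM ATP (final). Incubation lasts 60 minutes at room temperature; ADP formed is read by ADP-Glo luminescence.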
L3MBTL1 inh: blocks human L3MBTL1. AlphaScreen L3MBTL1–H3K9me1 peptide binding. Potency, µM (titrated, usually from 57.1 µM), inactives show at the top dose activity, negative = inhibition, usual class: inhibitors. AID 485360. 230,000 tested, 0.66% active. Q9Y468; also: potency is read from the fitted curve at half-maximal effect; % is scaled to controls: 0 for no effect and ±100 for the full control effect; nearly all actives have a fitted effect of over 60% in size
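L3MBTL1 (50 nM) pre-complexed 30 min with biotinylated H3(1-15)K9me1 peptide (75 nM), then compounds added for 30 min at room temperature; AlphaScreen streptavidin donor/nickel chelate acceptor beads (10 ug/mL final) read after 30 min dark incubation.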
HP1b binding inh: blocks HP1-beta chromodomain binding to methylated histone tails. P83916. AlphaScreen HP1-beta / biotin-H3K9me3 peptide binding. Potency, µM (top dose mostly 114 µM), for inactives: at the highest dose activity change, negative = inhibition, actives largely listed as inhibitors. 390,000 tested, 0.56% active; also: potency is read from the fitted curve at half-maximal effect; nearly all actives have a fitted effect of over 70% in size
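Compound inhibition of the preformed complex between 50 nM HP1-beta and 50 nM biotinylated H3K9me3 peptide was read by AlphaScreen. Buffer was PBS pH 7.4 with 0.01% Tween-20. Incubations ran 30 min at room temperature, with 10 ug/mL donor/acceptor beads.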
BAZ2B inh: inhibitors of human BAZ2B bromodomain | 360,000 tested, 4.4% active | Potency, µM (doses to about 114 µM), for the others: at the highest dose activity change, negative = inhibition, hits mostly inhibitors | AlphaScreen BAZ2B-H3K14Ac peptide displacement | Q9UIF8; also: potency is read from the fitted curve at half-maximal effect; % is scaled to controls: 0 for no effect and ±100 for the full control effect; nearly all actives have a fitted effect of over 60% in size
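Inhibition is scored as reduced AlphaScreen emission. The BAZ2B/b-H3(5-23)K14Ac complex (50 nM each) in PBS pH 7.4, 0.01% Tween-20 meets compound (up to 110 uM) for 30 min at RT before bead addition.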
JMJD2E inh: JMJD2E (human) inhibition; B2RXH2; JMJD2E catalytic domain, FDH-coupled NADH fluorescence (FDH is formaldehyde dehydrogenase); Potency, µM (top dose mostly 57.1 µM), inactives show top-dose activity change, negative = inhibition, most hits filed as inhibitors; 230,000 tested, 1.6% active; active = well fitted inhibition curve with a large enough effect, not every such curve was filed as active; inconclusive = small, poorly fitted or top-dose-only effect, or another doubt; inactive = no such curve, though single readings can be large or run the other way;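 also: potency is read from the fitted curve at half-maximal effect; 0% = wells with enzyme and -100% = buffer wells without enzyme; nearly all actives have a fitted effect of over 50% in size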
The depositor's hits bear a star; ? = inconclusive; nt = not tested or not shown; [ ] = dose if it differs, or a comment. Unless noted, calls follow the shape of the dose curve; as a rule, active = well fitted inhibition curve with a large enough effect; inconclusive = small, poorly fitted or top-dose-only effect; inactive = no such curve, though single readings can be large or run the other way.

SMILES | JMJD2A Tudor | PI5P4K alpha inh | L3MBTL1 inh | HP1b binding inh | BAZ2B inh | JMJD2E inh
NC(=S)n1[nH]c(-c2ccc([N+](=O)[O-])cc2)c(N=Nc2ccccc2[N+](=O)[O-])c1=O | ? | -21 | 5% | -6% | 40µM* | -13%
CCCCNC1=CC(=O)C(=O)c2ccccc21 | -20% | -1 | -14% | 0% | -37% | -5%
O=C(c1ccccc1)N1CCCc2ccccc21 | 3% | -1 | -3% | 37% | 4% | -5%
COc1cc(/C=C/c2[nH]c(=O)[nH]c(=O)c2[N+](=O)[O-])cc(OC)c1O | -12% | -88* | 0% | 20% | -25% | nt
O=C(O)c1c(-n2cccc2)sc2c1CCCC2 | -14% | 0 | -3% | 9% | -25% | -18%
Cc1ccccc1N(C)S(=O)(=O)c1nnc(NC(=O)C(C)C)s1 | ? | nt | nt | -14% | ? | nt
Cc1ccccc1C(=O)Nc1ccc(C(=O)OCc2cc(=O)n3nc(C(C)C)sc3n2)cc1 | -14% | nt | nt | 13% | -3% | nt
COC(=O)c1c(-c2cccs2)csc1NC(=O)COc1c(C)ccc(C)c1C | 79µM* | nt | nt | ? | ? | nt
COC1=C(Nc2ccccc2OC)C(=O)c2ccccc2C1=O | 45µM* | 0 | 20µM* | 35µM* | 8.9µM* | ?
O=C1NC(=S)S/C1=C\c1coc2ccc(O)cc2c1=O | -1%[11.4 µM] | -100* | -19% | 12% | ? | -3%
O=[N+]([O-])c1cccnc1N1CCN(c2ccc(F)cc2)CC1 | 25µM* | -2 | -4% | 45µM* | 40µM* | -1%
Cn1c2ccccc2c2cc(/C=N/NC(=O)c3ccc(O)cc3O)ccc21 | -29% | -62* | nt | 24% | -14% | nt
COc1ccccc1C(=O)C1CCCN(Cc2cccc(OCCO)c2)C1 (configuration not stated) | -10% | 0 | -7% | 15% | 6% | nt
Cc1ccc(NCN2C(=O)C3C4C=CC(C4)C3C2=O)cc1 (configuration not stated) | 18µM* | ? | 4% | -8% | 9% | 8%
CSc1cc2c(s1)c1cnn(Cc3cccc(O)c3)c(=O)c1n2C | -31% | nt | nt | nt | nt | nt
Cc1[nH]n(C(N)=S)c(=O)c1N=Nc1ccc(S(=O)(=O)N2CCCCCC2)cc1 | ? | ? | nt | ? | ? | -21%
COc1ccc(/C=C2\SC(=S)N(CCCCCC(=O)Nc3cc(C)on3)C2=O)cc1OC | -6% | -1 | nt | 11% | -13% | nt
O=[N+]([O-])c1ccccc1C=NNC(=S)NN=Cc1ccccc1[N+](=O)[O-] | ? | -20 | nt | -18% | nt | nt
COc1ccc(C2(C)NC(=O)NC2=O)cc1OC (configuration not stated) | -11% | 2 | nt | 38% | 3% | nt
CCN(CC)C(=O)N1CCN(C(=O)N(CC)CC)CC1 | 3% | -6 | 3% | 33% | 6% | 9%
O=C(N/N=C/c1c(O)n(-c2ccccc2Cl)c(=O)c2ccccc12)C1COc2ccccc2O1 (configuration not stated) | ? | -53* | 1% | 10% | -1% | ?
COc1ccc2[nH]c(C)c(CCNC(=S)Nc3cccc(C)c3)c2c1 | ? | 7 | ? | -3% | 35µM* | -1%
CC(C)(C)C1CCc2c(sc(NC(=O)c3ccc(Cl)cc3)c2C(=O)NCc2ccco2)C1 (configuration not stated) | -7% | nt | nt | 55% | 4% | nt
c1ccc(N=Nc2ccc3cccccc2-3)cc1 | 4µM* | 34 | nt | 4µM* | nt | nt

From PubChem BioAssay
